Compound activity (PubChem BioAssay)
Jurkat NFkB inh: inhibitors of induced NF-kB luciferase reporter, primary screen, TCR NF-kB activation inhibitor project, cell-based, luminescence, uHTS; Jurkat, PMA/ionomycin-induced NF-kB luciferase reporter; hit rate 0.53% among 330,000; inhibition, % at 4 µM; in the data active = inhibition above about 50%
Gli-Sufu antag: Gli-Sufu pathway antagonists, primary screen, luciferase luminescence, Sufu-KO-LIGHT cells, uHTS; Sufu-KO-LIGHT fibroblasts, Gli luciferase reporter luminescence; inhibition, % at 5 µM; hit rate 0.74% among 340,000; AID 588413, 2011;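 active = inhibition above about 55%, limit read from the data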;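 also: 0% = DMSO-treated cells and 100% = wells with medium but no cells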
697 NFkB inh: inhibitors of PMA/ionomycin-induced NF-kB reporter, 697 cells, primary screen, B-cell NF-kB inhibitor project, cell-based, luminescence, uHTS; inhibition, % at 4 µM; 697 B-cell NF-kB luciferase reporter, 16 h; hit rate 0.33% among 330,000; in the data active = inhibition above about 35%
CSC inhib: cancer stem cell viability inhibitors, primary screen, luminescence | cancer stem cell-like cells viability | inhibition, % at 7.5 µM | hit rate 1.1% among 300,000 | AID 2717, 2010; in the data active = inhibition above about 75%; tested in HMLE shEcad cells
Mdm2 MdmX PPI: inhibitors of human Mdm2-MdmX association, primary screen, cell-based, luminescence, split luciferase, SaOS-2, uHTS; AID 485346, 2010; SaOS-2 split-luciferase Mdm2/MdmX complementation; inhibition, % at 8 µM; hit rate 3% among 330,000;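 active = inhibition of at least 50% at 8 µM in the primary screen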
Target sequence (O15151 whole entry, looked up): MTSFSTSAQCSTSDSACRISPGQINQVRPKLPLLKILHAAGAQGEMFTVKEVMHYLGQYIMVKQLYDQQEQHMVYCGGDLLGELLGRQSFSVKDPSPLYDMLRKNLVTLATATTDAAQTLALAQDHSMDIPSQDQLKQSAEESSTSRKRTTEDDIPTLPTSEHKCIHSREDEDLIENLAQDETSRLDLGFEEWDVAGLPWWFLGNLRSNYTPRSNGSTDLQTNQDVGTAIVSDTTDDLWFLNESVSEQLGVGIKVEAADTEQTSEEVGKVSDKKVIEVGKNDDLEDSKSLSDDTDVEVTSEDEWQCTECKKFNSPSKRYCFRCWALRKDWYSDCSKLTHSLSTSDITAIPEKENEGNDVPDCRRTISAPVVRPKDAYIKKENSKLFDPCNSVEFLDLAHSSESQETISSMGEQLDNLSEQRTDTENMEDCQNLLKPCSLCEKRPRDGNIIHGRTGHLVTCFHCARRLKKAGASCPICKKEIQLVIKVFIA
Target sequence (Q00987 whole entry, looked up): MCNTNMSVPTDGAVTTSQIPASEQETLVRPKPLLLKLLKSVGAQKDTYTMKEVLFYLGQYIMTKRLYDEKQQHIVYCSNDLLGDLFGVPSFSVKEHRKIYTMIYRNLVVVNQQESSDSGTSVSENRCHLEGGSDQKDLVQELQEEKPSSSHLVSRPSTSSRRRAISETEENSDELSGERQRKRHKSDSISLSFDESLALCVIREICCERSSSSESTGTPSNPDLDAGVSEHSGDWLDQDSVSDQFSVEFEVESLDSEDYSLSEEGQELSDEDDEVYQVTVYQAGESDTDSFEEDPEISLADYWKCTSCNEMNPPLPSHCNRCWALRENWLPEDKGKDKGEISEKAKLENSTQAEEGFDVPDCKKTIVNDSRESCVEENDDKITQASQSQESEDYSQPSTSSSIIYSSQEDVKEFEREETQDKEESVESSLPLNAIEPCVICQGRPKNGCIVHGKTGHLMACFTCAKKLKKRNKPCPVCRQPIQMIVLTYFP
Beta cell apopt: inhibitors of cytokine-induced beta cell apoptosis, primary screen, luminescence. INS-1E cytokine-induced death, ATP luminescence, 48 h; percent of positive-control rescue, neutral wells zero. hit rate 0.8% among 300,000. protection from apoptosis, % (concentration not given with the values);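 active = Every replicate reaches about 75%, or at least half do and their mean reaches it too, limit read from the data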;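 also: 0% = cytokine-treated negative control wells and 100% = positive control rescue; higher means more ATP so stronger rescue from cytokine killing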
Gli antag conf: Gli-SUFU pathway antagonists, confirmation, single concentration, luciferase luminescence, Sufu-KO-LIGHT cells. shares compounds with Gli-Sufu antag. Gli luciferase reporter. inhibition, % at 5 µM. hit rate 40% among 2,500. AID 602428, 2012;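 active = mean inhibition at 5 µM reaching about 45%, limit read from the data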;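 also: plate controls were DMSO-treated cells for no effect and wells lacking cells for full effect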
Gli cytotox: cytotoxicity in Sufu-KO-LIGHT cells, confirmation, cytotoxicity control for Gli-SUFU antagonist project, cell-based, ATP luminescence, single concentration; shares compounds with Gli-Sufu antag; cytotoxicity, % at 5 µM; hit rate 32% among 2,500;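 active = mean cytotoxicity at 5 µM above about 25%, limit read from the data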;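 also: cells exposed to compound overnight for roughly 16 to 18 hours; plate controls were DMSO wells with cells for no effect and medium without cells for full effect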
Wnt3a cs: Wnt3a reporter signal inhibition, confirmation, counter-screen for Gli-SUFU antagonist project, Wnt-LIGHT cells, luminescence, single concentration; hit rate 20% among 2,500; shares compounds with Gli-Sufu antag; AID 651995, 2013; Wnt3a-driven luciferase reporter; inhibition, % at 6.25 µM;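 active = mean inhibition above about 25%, limit read from the data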
The depositor's hits bear a star; x = no result shown. A selection: hits, their analogues and other compounds. The true share with any hit is near 4.5%.

SMILES | Jurkat NFkB inh | Gli-Sufu antag | 697 NFkB inh | CSC inhib | Mdm2 MdmX PPI | Beta cell apopt | Gli antag conf | Gli cytotox | Wnt3a cs
COc1ccc(/C=C2/SC(=S)N(CCC(=O)N3CCN(C)CC3)C2=O)cc1 | -3.5 | 29.3 | 1.5 | 57.8 | 12.5 | -15.3 | x | x | x
Nc1ccc(N=Nc2ccc(O)cc2)c(N)n1 | x | 60.3* | x | x | x | x | 39.3 | 25.8* | -205.6
Cc1csc(SCC(=O)Nc2cc([N+](=O)[O-])ccc2F)n1 | 5.9 | -5.8 | 17.2 | -8.1 | 16.0 | -3.3 | x | x | x
COc1ccc(-n2c(-c3ccc(Br)cc3)c[n+]3c2SC(C)C3)cc1 (stereo not given) | -0.9 | 75.8* | 26.9 | x | 39.3 | x | 84.8* | 41.9* | -21.3
Cc1ccc(-c2nnc(NC(=O)c3ccco3)o2)c(C)c1 | -8.2 | 72.6* | -33.7 | 15.3 | -8.1 | 1.3 | 3.7 | 13.3 | -14.7
Cc1csc2ncnc(NCCc3ccccn3)c12 | 20.4 | 67.2* | -3.6 | -8.9 | 0.7 | 79.3* | 57.4* | 28.8* | 26.8*
CCc1nnc(NC(=O)C(C)C)s1 | 0.9 | 92.6* | 2.8 | -0.6 | -6.5 | -0.5 | 10.6 | -13.6 | 4.8
COc1ccc(-c2cnnc(N/N=C/c3ccc(OC)c(OC)c3)n2)cc1 | -5.6 | 52.4 | -25.1 | 2.1 | -0.8 | 7.2 | 4.5 | 23.4 | -30.1
CSc1ccc(S(=O)(=O)N2CCC(C(=O)Nc3cccnc3)CC2)cc1 | 30.2 | 75.8* | 3.2 | -2.3 | 13.2 | -7.2 | 16.2 | 11.4 | 7.5
CCOC(CN=c1nc(N(C)C)ss1)OCC | x | 84.3* | x | x | x | x | 61.6* | 30.4* | 12.4
O=C1N(c2cccc3ccccc23)C(c2ccccc2)N2CCCN12 (stereo not given) | -11.9 | 81.3* | -4.1 | 0.7 | 8.3 | -1.7 | 14.4 | 4.7 | -10.1
COc1ccccc1CC(=O)NC1CCCCCC1 | -0.7 | 52.7 | 8.7 | -12.1 | -4.2 | -0.8 | 19.9 | 23.6 | -2.7
O=C(Nc1ccc(Br)cc1)c1ccc(F)c(S(=O)(=O)NCc2cccs2)c1 | 33.8 | 51.3 | -15.5 | 40.8 | 32.3 | 44.7 | 51.9* | 43.4* | 0.6
Cn1nc(C(C)(C)C)cc1C(=O)NCc1ccc2c(c1)OCO2 | 40.4 | 68.0* | 4.9 | -10.1 | 33.9 | 117.3* | 68.2* | 30.2* | 42.9*
COc1ccc(Cl)cc1C(=O)NNC(=O)CSc1nnc2ccccn12 | -13.8 | 53.1 | 14.8 | -10.5 | 0.3 | 2.5 | 18.1 | 2.0 | 17.8
CCCNC(=O)c1ccc(N2CCC3(CC2)CC(c2ccccc2)=NO3)c(NC(=O)c2cccc(C)c2)c1 | 24.5 | 52.1 | -25.2 | -0.9 | 12.3 | -13.2 | 25.2 | 14.6 | -108.2
CCc1nc(N)nc(N)c1-c1ccc(N(C)Cc2ccccc2)c([N+](=O)[O-])c1 | x | 62.5* | x | x | x | x | 49.0* | 21.0 | 16.7
CCOC(=O)C1CCN(c2cc3c(cc2NC(=O)c2cc(OC)ccc2Br)n(C)c(=O)n3C)CC1 | -7.1 | 50.6 | -10.7 | 2.5 | 3.8 | 6.8 | 17.1 | 16.4 | 1.6
Cc1ccsc1C1C(C#N)=C(N)Oc2n[nH]c(C)c21 (stereo not given) | 0.2 | 64.9* | 19.8 | 3.8 | 8.3 | 0.1 | 20.9 | 3.4 | 9.9
C=CCCN(C(CC(C)C)C(=O)OC)S(=O)(=O)c1cc(Br)ccc1Br (stereo not given) | 10.3 | 50.9 | 17.8 | 43.3 | 14.6 | 1.2 | 19.2 | 21.9 | 16.5
O=C(NCc1ccccc1)C1CC2CCCC(C1)C2=O (stereo not given) | 5.8 | 94.4* | 9.6 | -7.6 | 4.2 | -2.0 | 14.0 | 18.0 | -12.2
Cn1c(SCC(=O)NNC(=O)c2ccccc2Br)nnc1C(F)(F)F | -10.5 | -6.3 | 15.9 | x | 11.7 | x | x | x | x
Oc1ccc2ccccc2c1/C=N/Nc1ccccc1 | 6.2 | 8.1 | -7.7 | 40.9 | 9.3 | 1.6 | x | x | x
Cn1c(CCN2CCN(c3ccccn3)CC2)nc2cc(NC(=O)COc3ccc(Cl)cc3)ccc21 | 27.0 | 61.1* | -25.2 | 26.6 | 47.9 | -0.4 | 31.5 | -10.1 | 29.0*
CN1CCN(c2nc(-c3cccnc3)nc3scc(-c4ccccc4)c23)CC1 | -0.2 | 18.8 | 8.4 | 23.6 | 7.6 | -10.5 | x | x | x
SMILES | Jurkat NFkB inh | Gli-Sufu antag | 697 NFkB inh | CSC inhib | Mdm2 MdmX PPI | Beta cell apopt | Gli antag conf | Gli cytotox | Wnt3a cs
O=C(CNCCc1ccc(F)cc1)Nc1cc(F)ccc1F | -32.4 | 3.2 | -20.2 | 5.3 | -0.1 | -8.6 | x | x | x
O=C(O)C1C2C=CC(C2)C1C(=O)Nc1ccc2c(c1)OCCO2 (stereo not given) | 21.5 | 59.9* | -30.9 | x | 6.3 | 1.1 | 16.2 | 19.7 | 54.4*
Oc1ccc(-c2nc3ccc4ccccc4c3c3c2CCC3)cc1O | -46.0 | 56.0* | -49.7 | 108.6* | 8.2 | -2.7 | 11.5 | 19.8 | -26.5
CN(CC(=O)NCc1ccc(F)cc1)CC(=O)Nc1ccc(Cl)c(C(F)(F)F)c1 | 12.2 | 22.1 | 1.4 | 4.4 | 32.9 | 14.1 | x | x | x
CCn1c(SCC(=O)Nc2ccc(F)cc2)nnc1-c1cnccn1 | 11.6 | -6.0 | -12.0 | -13.2 | 4.6 | -7.7 | x | x | x
CN1CCN(C(=S)NC(=O)c2ccc(C(C)(C)C)cc2)CC1 | 19.7 | 59.8* | -21.6 | 0.1 | -9.8 | -8.5 | 17.3 | 11.3 | -62.9
O=C(CSc1ncn[nH]1)Nc1ncc(C(F)(F)F)cc1Cl | -10.6 | -0.6 | 8.6 | -3.1 | -21.1 | x | x | x | x
COc1ccc(CN(C)C(=O)COC(=O)c2c(-c3ccccc3Cl)noc2C)cc1 | 9.2 | 54.6 | -11.9 | x | 1.3 | -1.0 | 21.9 | 0.6 | 0.2
COc1ccc(-n2nc3c(N4CCC(C(=O)NCc5ccco5)CC4)nnc(C)c3c2C)cc1 | 0.1 | 7.4 | 6.2 | 5.5 | 33.4 | -0.8 | x | x | x
